Test results published in PubChem BioAssay (Tox21).
Inconclusive results are not listed. Calls of active or inactive are those of the source. Calls follow the shape of the dose curve; as a rule, active = well fitted curve in the direction sought with a large enough effect in the repeat runs; inconclusive = weak or mixed curves; inactive = no such curve, though single readings can be large; an effect the other way counts as inactive or inconclusive.

Tests used:
[1] = A CellTox Green Cytotoxicity Assay to monitor cytotoxicity in HEK293 cells - 40 hour (AID 1224871); also: nearly all actives have a fitted effect of over 45% in size
Summary of the method: (§1)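 Real-time, in one plate: 600 HEK293 cells/well with dead-cell DNA dye, pinned compound after 5 h, 37 C incubation over 40 h; viable cells give no appreciable fluorescence.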

[2] = qHTS RealTime-Glo MT Cell Viability Assay in HEK293 cells - 16 hour (AID 1224872); also: top concentration of the series differs between compounds; nearly all actives have a fitted effect of over 50% in size
Summary of the method: (§2)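 Reads taken at 0, 8, 16, 24, 32 and 40 h from the same wells. HEK293 cells (600/well) carried RealTime-Glo reagents from seeding, with compound added after a 5 h settle at 37 C.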

[3] = qHTS RealTime-Glo MT Cell Viability Assay in HepG2 cells - 8 hour (AID 1224873); also: nearly all actives have a fitted effect of over 55% in size
Summary of the method: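 HepG2 cells (600/well) mixed with RealTime-Glo MT reagent, settled 5 h at 37 C/5% CO2 before compound addition. Nonlytic NanoLuc luminescence from viable-cell prosubstrate reduction read repeatedly during 40 h treatment at 37 C.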

[4] = qHTS RealTime-Glo MT Cell Viability Assay in HEK293 cells - 40 hour (AID 1224874); conditions: RealTime-Glo luminescence; max response: active compounds read low; also: nearly all actives have a fitted effect of over 50% in size
Summary of the method: (§3)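 Kinetic, non-lysing viability readout. Seed HEK293 (600/well) with reagent, incubate 5 h at 37 C/5% CO2, pin 23 nL compound in DMSO, incubate at 37 C, read luminescence at 0, 8, 16, 24, 32, 40 h.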

[5] = A CellTox Green Cytotoxicity Assay to monitor cytotoxicity in HEK293 cells - 24 hour (AID 1224875); also: series mostly up to about 77 µM; nearly all actives have a fitted effect of over 45% in size
Summary of the method: as §1

[6] = A CellTox Green Cytotoxicity Assay to monitor cytotoxicity in HepG2 cells - 16 hour (AID 1224876); also: nearly all actives have a fitted effect of over 45% in size
Summary of the method: (§4)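 Cytotoxicity was tracked as dead-cell DNA fluorescence in HepG2 cells treated with test compounds at 37 C; each time-point value comes from one kinetic series spanning 0, 8, 16, 24, 32 and 40 h.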

[7] = qHTS RealTime-Glo MT Cell Viability Assay in HepG2 cells - 32 hour (AID 1224877); also: nearly all actives have a fitted effect of over 55% in size
Summary of the method: (§5)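 HepG2 suspension premixed with RealTime-Glo reagents is plated at 600 cells per well and left 5 h at 37 C/5% CO2. Compounds in DMSO then go in, and bioluminescence reflecting viable cell number is recorded over 40 h.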

[8] = A CellTox Green Cytotoxicity Assay to monitor cytotoxicity in HepG2 cells - 24 hour (AID 1224878); also: nearly all actives have a fitted effect of over 45% in size
Summary of the method: as §4

[9] = A CellTox Green Cytotoxicity Assay to monitor cytotoxicity in HepG2 cells - 40 hour (AID 1224879); also: nearly all actives have a fitted effect of over 40% in size
Summary of the method: as §4

[10] = qHTS RealTime-Glo MT Cell Viability Assay in HEK293 cells - 0 hour (AID 1224880)
Summary of the method: as §3

[11] = A CellTox Green Cytotoxicity Assay to monitor cytotoxicity in HEK293 cells - 32 hour (AID 1224881); also: nearly all actives have a fitted effect of over 40% in size
Summary of the method: as §1

[12] = A CellTox Green Cytotoxicity Assay to monitor cytotoxicity in HepG2 cells - 0 hour (AID 1224882); also: nearly all actives have a fitted effect of over 35% in size
Summary of the method: as §4

[13] = A CellTox Green Cytotoxicity Assay to monitor cytotoxicity in HEK293 cells - 8 hour (AID 1224884); also: nearly all actives have a fitted effect of over 35% in size
Summary of the method: as §1

[14] = qHTS RealTime-Glo MT Cell Viability Assay in HepG2 cells - 16 hour (AID 1224885); also: nearly all actives have a fitted effect of over 50% in size
Summary of the method: as §5

[15] = qHTS RealTime-Glo MT Cell Viability Assay in HEK293 cells - 24 hour (AID 1224886); also: top concentration of the series differs between compounds; nearly all actives have a fitted effect of over 50% in size
Summary of the method: as §2

[16] = qHTS RealTime-Glo MT Cell Viability Assay in HEK293 cells - 8 hour (AID 1224887)
Summary of the method: as §3

[17] = qHTS RealTime-Glo MT Cell Viability Assay in HepG2 cells - 0 hour (AID 1224889); also: nearly all actives have a fitted effect of over 50% in size
Summary of the method: as §5

[18] = A CellTox Green Cytotoxicity Assay to monitor cytotoxicity in HepG2 cells - 8 hour (AID 1224890); also: nearly all actives have a fitted effect of over 45% in size
Summary of the method: as §4

[19] = A CellTox Green Cytotoxicity Assay to monitor cytotoxicity in HepG2 cells - 32 hour (AID 1224883); also: nearly all actives have a fitted effect of over 50% in size
Summary of the method: as §4

[20] = A CellTox Green Cytotoxicity Assay to monitor cytotoxicity in HEK293 cells - 16 hour (AID 1224888); also: nearly all actives have a fitted effect of over 35% in size
Summary of the method: as §1
% is scaled to controls: 0 for no effect and ±100 for the full control effect.

C=C(C)C(=O)OCCCCCCCCCCCCCCCCCC
inactive: cytotoxicity increase [1] 0.266% [at 15.8 µM] | activity change, negative = cytotoxicity [2] 9.27% [at 15.8 µM] | viability change, negative = cytotoxic [3] -0.392% [at 15.8 µM] | max response [4] 3.5% | activity change [5] 0.0651% [at 15.8 µM, active compounds read high] | cytotoxicity increase [6] 3.12% [at 15.8 µM] | activity change, negative = cytotoxic [7] 6.06% [at 15.8 µM] | cytotoxicity [8] -0.0576% [at 15.8 µM] | cytotoxicity increase [9] 2.24% [at 15.8 µM] | activity change, negative = cytotoxicity [10] 4.5% [at 15.8 µM] | cytotoxicity increase [11] 3.44% [at 15.8 µM] | cytotoxicity [12] 0.514% [at 15.8 µM] | cytotoxicity increase [13] -3.54% [at 15.8 µM] | activity change, negative = cytotoxic [14] 0.444% [at 15.8 µM] | activity change, negative = cytotoxicity [15] 11.4% [at 15.8 µM] | activity change, negative = cytotoxicity [16] 4.13% [at 15.8 µM] | activity change, negative = cytotoxicity [17] -1.29% [at 15.8 µM] | cytotoxicity increase [18] 0.0012% [at 15.8 µM]

O=Cc1ccccc1[N+](=O)[O-]
inactive: Potency [1] | Potency [2] | outcome [3] | max response [4] -5.52% | Potency [5] | Potency [6] | Potency [7] | Potency [8] | Potency [9] | outcome [10] | Potency [11] | Potency [12] | Potency [19] | Potency [13] | outcome [14] | Potency [16] | Potency [20] | Potency [17] | Potency [18]

Nc1nc2c(ncn2CCC(CO)CO)c(=O)[nH]1
inactive: Potency [1] | Potency [2] | outcome [3] | max response [4] 0.17% | Potency [5] | Potency [6] | Potency [7] | Potency [8] | Potency [9] | outcome [10] | Potency [11] | Potency [12] | Potency [19] | outcome [14] | Potency [15] | Potency [16] | Potency [17] | Potency [18]

CC(CCO)CCCC(C)(C)O (centres undefined)
inactive: Potency [1] | Potency [2] | outcome [3] | max response [4] -6.84% | Potency [5] | Potency [6] | Potency [7] | Potency [8] | Potency [9] | outcome [10] | Potency [11] | Potency [12] | Potency [19] | Potency [13] | outcome [14] | Potency [16] | Potency [20] | Potency [17] | Potency [18]

CC(C)CCCCCCN
inactive: Potency [1] | Potency [2] | outcome [3] | max response [4] -7.14% | Potency [5] | Potency [6] | Potency [7] | Potency [8] | Potency [9] | outcome [10] | Potency [11] | Potency [12] | Potency [19] | Potency [13] | outcome [14] | Potency [16] | Potency [20] | Potency [17]

NC(=O)c1c(Cl)cccc1Cl
inactive: Potency [1] | Potency [2] | outcome [3] | max response [4] -0.288% | Potency [5] | Potency [6] | Potency [7] | Potency [8] | Potency [9] | outcome [10] | Potency [11] | Potency [12] | Potency [13] | outcome [14] | Potency [15] | Potency [16] | Potency [20] | Potency [17] | Potency [18]

O=C(O)CCNC(=O)c1ccc(N=Nc2ccc(O)c(C(=O)O)c2)cc1
inactive: Potency [1] | Potency [2] | outcome [3] | max response [4] -0.519% | Potency [5] | Potency [6] | Potency [7] | Potency [8] | Potency [9] | outcome [10] | Potency [11] | Potency [12] | Potency [19] | outcome [14] | Potency [15] | Potency [16] | Potency [17] | Potency [18]

Nc1ccc2cc(S(=O)(=O)O)ccc2c1
inactive: Potency [1] | Potency [2] | outcome [3] | max response [4] -14% | Potency [5] | Potency [6] | Potency [7] | Potency [8] | Potency [9] | outcome [10] | Potency [11] | Potency [12] | Potency [19] | Potency [13] | outcome [14] | Potency [16] | Potency [20] | Potency [17] | Potency [18]

CNc1ncnc2nc[nH]c12
inactive: Potency [1] | Potency [2] | outcome [3] | max response [4] 3.96% | Potency [5] | Potency [6] | Potency [7] | Potency [8] | Potency [9] | outcome [10] | Potency [11] | Potency [12] | Potency [19] | outcome [14] | Potency [15] | Potency [16] | Potency [20] | Potency [17] | Potency [18]

CC(=O)NC(Cc1ccccc1)C(=O)O (centres undefined)
inactive: Potency [1] | Potency [2] | outcome [3] | max response [4] 5.56% | Potency [5] | Potency [6] | Potency [7] | Potency [8] | Potency [9] | outcome [10] | Potency [11] | Potency [12] | Potency [19] | outcome [14] | Potency [15] | Potency [16] | Potency [17] | Potency [18]

O=C(O)c1cccc(C(=O)O)n1
inactive: Potency [1] | Potency [2] | outcome [3] | max response [4] -0.906% | Potency [5] | Potency [6] | Potency [7] | Potency [8] | Potency [9] | outcome [10] | Potency [11] | Potency [12] | Potency [19] | outcome [14] | Potency [16] | Potency [20] | Potency [17] | Potency [18]

COc1nc(C)nc(N)n1
inactive: Potency [1] | Potency [2] | outcome [3] | max response [4] -1.44% | Potency [5] | Potency [6] | Potency [7] | Potency [8] | Potency [9] | outcome [10] | Potency [11] | Potency [12] | Potency [19] | outcome [14] | Potency [15] | Potency [16] | Potency [20] | Potency [17] | Potency [18]

Cc1c(F)cc2c(=O)c(C(=O)O)cn3c2c1CCC3C (centres undefined)
inactive: Potency [1] | Potency [2] | outcome [3] | max response [4] -0.802% | Potency [5] | Potency [6] | Potency [7] | Potency [8] | Potency [9] | outcome [10] | Potency [11] | Potency [12] | Potency [19] | outcome [14] | Potency [16] | Potency [20] | Potency [17]
